Test [1] can be described thus: qHTS RealTime-Glo MT Cell Viability Assay in HEK293 cells - 24 hour (AID 1224886). Further: nearly all actives have a fitted effect of over 50% in size. Further: potency means the concentration at half of the fitted maximal effect. On activity change, negative = cytotoxicity: top concentration of the series differs between compounds. In a few lines: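 Reads taken at 0, 8, 16, 24, 32 and 40 h from the same wells. HEK293 cells (600/well) carried RealTime-Glo reagents from seeding, with compound added after a 5 h settle at 37 C.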
A short description of test [2]: qHTS RealTime-Glo MT Cell Viability Assay in HEK293 cells - 8 hour (AID 1224887). Further: nearly all actives have a fitted effect of over 50% in size. Further: potency means the concentration at half of the fitted maximal effect. On activity change, negative = cytotoxicity: top concentration of the series differs between compounds. In a few lines:
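Kinetic, non-lysing viability readout. Seed HEK293 (600/well) with reagent, incubate 5 h at 37 C/5% CO2, pin 23 nL compound in DMSO, incubate at 37 C, read luminescence at 0, 8, 16, 24, 32, 40 h.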
(In general: qHTS replaces the single test concentration by a dilution series.)

A short description of test [3]: A CellTox Green Cytotoxicity Assay to monitor cytotoxicity in HEK293 cells - 16 hour (AID 1224888). Further: nearly all actives have a fitted effect of over 35% in size. In a few lines:
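Real-time, in one plate: 600 HEK293 cells/well with dead-cell DNA dye, pinned compound after 5 h, 37 C incubation over 40 h; viable cells give no appreciable fluorescence.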

The nature of test [4]: qHTS RealTime-Glo MT Cell Viability Assay in HepG2 cells - 0 hour (AID 1224889). Further: nearly all actives have a fitted effect of over 50% in size. The method, boiled down: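 HepG2 suspension premixed with RealTime-Glo reagents is plated at 600 cells per well and left 5 h at 37 C/5% CO2. Compounds in DMSO then go in, and bioluminescence reflecting viable cell number is recorded over 40 h.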
A short description of test [5]: A CellTox Green Cytotoxicity Assay to monitor cytotoxicity in HepG2 cells - 8 hour (AID 1224890). Further: nearly all actives have a fitted effect of over 45% in size. The method, boiled down:
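Cytotoxicity was tracked as dead-cell DNA fluorescence in HepG2 cells treated with test compounds at 37 C; each time-point value comes from one kinetic series spanning 0, 8, 16, 24, 32 and 40 h.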

A short description of test [6]: qHTS assay to identify small molecule antagonists of the estrogen receptor alpha (ER-alpha) signaling pathway using the BG1 cell line in the presence of 0.1 nM 17-beta-estradiol - cell viability counter screen (AID 1259241). Further: nearly all actives have a fitted effect of over 40% in size. In a few lines: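 VM7Luc4E2 cells (endogenous full-length ER-alpha, 4xERE-luciferase), cultured 5 days in charcoal-stripped serum, exposed to compounds with 0.1 nM 17beta-estradiol (final) for 22 hr at 37C. Viability read in same wells as live-cell protease fluorescence after 30 min.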

A short description of test [7]: qHTS assay to identify small molecule antagonists of the androgen receptor (AR) signaling pathway using the MDA cell line in the presence of 0.5 nM R1881 - cell viability counter screen (AID 1259242). Further: nearly all actives have a fitted effect of over 45% in size. In a few lines: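 Cells seeded at 3,000/well and allowed 5 hr at 37C, 0% CO2 before compound transfer and R1881 (0.5 nM final) addition; 16 hr later, live-cell protease fluorescence indicated cytotoxicity.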

The target of test [8] is Estrogen receptor (Homo sapiens) (UniProt P03372). Kind of test: qHTS assay to identify small molecule antagonists of the estrogen receptor alpha (ER-alpha) signaling pathway using the BG1 cell line in the presence of 0.1 nM 17-beta-estradiol (AID 1259244). Further: nearly all actives have a fitted effect of over 50% in size. The method, boiled down:
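Luciferase signal from VM7Luc4E2 ERE-reporter cells, co-dosed with test compound and 0.1 nM final 17beta-estradiol for 22 h, read with ONE-Glo.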

Test [9] in a line: qHTS assay to identify small molecule HDAC inhibitors (AID 1259364). Further: potency means the concentration at half of the fitted maximal effect.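 Further: wild-type HCT-116 cells with endogenous class I/II HDAC activity; nearly all actives have a fitted effect of over 45% in size.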 On activity change, negative = inhibition: top concentration of the series differs between compounds. In a few lines: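 HCT-116 wt cells, 1,500/well, overnight attach. Compounds (DMSO) 2 h, 37 °C. HDAC-Glo I/II, 30 min RT. Luminescence.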

Records with an inconclusive call do not appear. Unmarked numbers belong to inactive results. Activity calls are given as the source filed them. The call rests on the fitted dose curve; in most records, active means well fitted curve in the direction sought with a large enough effect in the repeat runs; inconclusive means weak or mixed curves; inactive means no such curve, though single readings can be large; an effect the other way counts as inactive or inconclusive.
On the % scale 0 is the no-effect control and ±100 the full control effect.

Estrogen receptor (Homo sapiens), sequence (P03372 whole entry, looked up): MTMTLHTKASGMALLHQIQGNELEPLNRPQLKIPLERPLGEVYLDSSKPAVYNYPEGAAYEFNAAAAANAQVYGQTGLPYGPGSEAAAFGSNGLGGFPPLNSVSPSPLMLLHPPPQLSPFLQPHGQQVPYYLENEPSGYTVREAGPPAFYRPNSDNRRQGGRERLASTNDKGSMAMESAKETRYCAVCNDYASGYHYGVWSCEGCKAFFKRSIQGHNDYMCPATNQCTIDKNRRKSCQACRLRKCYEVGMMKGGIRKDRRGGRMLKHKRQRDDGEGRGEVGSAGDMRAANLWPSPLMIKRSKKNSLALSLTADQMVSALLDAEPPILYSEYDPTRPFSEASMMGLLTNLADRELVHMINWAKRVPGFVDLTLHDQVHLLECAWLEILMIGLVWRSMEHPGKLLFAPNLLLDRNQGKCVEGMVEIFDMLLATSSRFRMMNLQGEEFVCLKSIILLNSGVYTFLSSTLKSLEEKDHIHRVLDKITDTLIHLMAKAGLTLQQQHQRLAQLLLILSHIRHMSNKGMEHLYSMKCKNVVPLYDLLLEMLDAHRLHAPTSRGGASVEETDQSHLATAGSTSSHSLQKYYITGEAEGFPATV

Turning to `CC(Cl)COP(=O)(OCC(C)Cl)OCC(C)Cl` (stereo not given), the Potency entry in [1], in [2], in test [3], in [4], in [5] and in test [6] was “inactive” throughout. For the same compound, the Potency result in test [7], in [8] and in [9] was “inactive” throughout.

As to `Cc1ccccc1OCC1CO1` (stereo not given), the Potency result in [1], in test [2], in test [3], in test [4], in [5] and in test [6] was “inactive” throughout. In addition, the Potency result in [7], in test [8] and in [9] was “inactive” throughout.

Turning to `CCC(C)N` (stereo not given), the Potency entry in [1], in [2], in test [3], in [4], in test [5] and in test [6] was “inactive” each time. Further, the Potency result in test [7], in test [8] and in [9] was “inactive” in each case.

As to `CC1=CC[C@H](CC=O)C1(C)C`, the Potency entry in [1], in [2], in test [3], in test [4], in test [5] and in [6] was “inactive” each time. The Potency entry in test [7], in test [8] and in test [9] was “inactive” throughout.

For `CCCCCCCCCCCCC`, the Potency entry in test [1], in test [2], in test [3], in [4], in test [5] and in test [6] was “inactive” throughout. Moreover, the Potency entry in test [7], in test [8] and in test [9] was “inactive” throughout.

`CC(=O)c1ccc2c(c1)CCCC2`: the Potency result in test [1], in test [2], in [3], in [4], in [5] and in test [6] was “inactive” throughout. Moreover, the Potency result in test [7], in [8] and in test [9] was “inactive” each time.

Take `CCCCCCCCCCC`: the Potency result in test [1], in test [2], in [3], in test [4], in test [5] and in [6] was “inactive” each time. In addition, the Potency result in test [7], in [8] and in test [9] was “inactive” each time.

For `Cc1cccc(C(=O)O)c1[N+](=O)[O-]`, the Potency entry in [1], in [2], in test [3], in [4], in test [5] and in [6] was “inactive” throughout. Moreover, the Potency result in test [7], in test [8] and in test [9] was “inactive” in each case.

With `CCOC(=O)CCCCCCCCC(=O)OCC`, the Potency entry in test [1], in [2], in [3], in test [4], in test [5] and in test [6] was “inactive” each time. Moreover, the Potency entry in test [7], in [8] and in test [9] was “inactive” throughout.

As to `CNC(=O)NC`, the Potency result in test [1], in test [2], in [3], in test [4], in test [5] and in [6] was “inactive” in each case. The Potency result in [7], in [8] and in [9] was “inactive” each time.

On to `O=C1OC(=O)c2cc(Oc3ccc4c(c3)C(=O)OC4=O)ccc21`, for which the Potency entry in test [1], in [2], in [3], in [4], in [5] and in test [6] was “inactive” in each case. For the same compound, the Potency entry in [7], in test [8] and in [9] was “inactive” throughout.

For `COC(OC)C(C)c1ccccc1` (stereo not given), the Potency entry in [1], in test [2], in [3], in test [4], in test [5] and in test [6] was “inactive” each time. Besides, the Potency entry in [7], in test [8] and in test [9] was “inactive” in each case.

Consider `NC(=O)NNC(N)=O`, for which the Potency entry in test [1], in [2], in test [3], in test [4], in test [5] and in test [6] was “inactive” each time. Moreover, the Potency result in test [7], in test [8] and in test [9] was “inactive” throughout.

Turning to `Cc1cc(C)cc([N+](=O)[O-])c1`, the Potency result in test [1], in test [2], in [3], in test [4], in [5] and in test [6] was “inactive” each time. Further, the Potency result in [7], in test [8] and in test [9] was “inactive” each time.

As for `CCCCOC(=O)[C@@H](C)Oc1ccc(Oc2ccc(C(F)(F)F)cn2)cc1`, the Potency is 31.1 µM (active) in test [1] and 24.7 µM (active) in test [2]. Besides, the Potency entry in test [3], in test [4], in [5], in test [6], in test [7] and in [8] was “inactive” each time. In [9], the Potency entry was “inactive”.

For the compound `O=C(O)c1ccc(OCCN2CCCCC2)cc1`, the Potency entry in [1], in [2], in test [3], in test [4], in [5] and in [6] was “inactive” each time. Also, the Potency result in test [7], in test [8] and in test [9] was “inactive” each time.

As for `C=CCCCCCCCCCCC`, the activity change, negative = cytotoxicity in test [1] is 4.16% [at 6.97 µM]; in test [2], 3.08% [at 6.97 µM]; in test [4] it was 5.28% [at 6.97 µM]; in test [6], 0.186% [at 8.39 µM]. In addition, the activity change in test [3] is -0.692% [at 6.97 µM, stronger effect = higher value]. Also, in [5], the cytotoxicity increase is 4.2% [at 6.97 µM]. The viability change, negative = cytotoxic in test [7] is 0.96% [at 8.39 µM]. For the same compound, the activity change, negative = inhibition in test [8] is 8.3% [at 8.39 µM]; in test [9], 4.91% [at 8.39 µM].

Take `C=CCOC(=O)c1ccc(C(=O)OCC=C)c(C(=O)OCC=C)c1`: the Potency result in test [1], in [2], in test [3], in test [4], in [5] and in [6] was “inactive” each time. Moreover, the Potency entry in test [7], in test [8] and in test [9] was “inactive” each time.

With `C[N+](C)(C)CC(O)CCl` (stereo not given), the Potency result in [1], in test [2], in test [3], in test [4], in test [5] and in [6] was “inactive” in each case. Besides, the Potency result in test [7], in test [8] and in test [9] was “inactive” throughout.

Consider `Cc1cc(O)c2c(c1)C(=O)c1cccc(O)c1C2=O`, for which the Potency entry in [1], in test [2], in [3], in test [4], in [5] and in test [6] was “inactive” throughout. The Potency result in test [7] and in test [8] was “inactive” throughout. The Potency in test [9] was 13.4 µM (active).

For the compound `O=S(=O)(O)CCO`, the Potency result in test [1], in test [2], in test [3], in [4], in test [5] and in [6] was “inactive” each time. The Potency entry in [7], in [8] and in test [9] was “inactive” throughout.

`CCN1CN(CC)CN(CC)C1`: the Potency result in test [1], in test [2], in [3], in test [4], in test [5] and in [6] was “inactive” each time. Moreover, the Potency entry in test [7], in [8] and in [9] was “inactive” in each case.

Turning to `OC[C@@H](O)[C@H](O)[C@@H](O)[C@@H](O)CO`, the Potency result in [1], in test [2], in test [3], in [4], in test [5] and in [6] was “inactive” throughout. The Potency entry in test [7], in test [8] and in test [9] was “inactive” in each case.

With `C=CC(C)(O)CC/C=C(\C)CC` (stereo not given), the Potency result in [1], in test [2], in test [3], in test [4], in test [5] and in [6] was “inactive” in each case. Besides, the Potency result in [7], in test [8] and in test [9] was “inactive” throughout.

For the compound `CCCCCCCCCCCCCC(=O)OC`, the Potency result in test [1], in test [2], in test [3], in [4], in [5] and in test [6] was “inactive” each time. Also, the Potency entry in test [7], in test [8] and in [9] was “inactive” in each case.
